# proKLK7 act: proKLK7 (human) activation, primary screen; activation, % at 7 µM; hit rate 0.9% among 370,000; purified proKLK7, EDANS-DABCYL substrate fluorescence; 100% is mature enzyme control, 0% vehicle; AID 652039;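 active = activation above the mean of all tested compounds plus 3 SD, computed per campaign excluding outliers beyond control limits, cut at about 13% in these data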
# FAS TE block: inhibitors of human fatty acid synthase thioesterase domain; recombinant FAS-TE, OMFH fluorogenic substrate, fluorescence endpoint; AID 602261; hit rate 0.67% among 360,000; inhibition, % at 15 µM;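 active = compounds whose normalised, plate-corrected inhibition of enzyme fluorescence in the single-dose primary screen is 50% or more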;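 note: 0% = DMSO with enzyme and 100% = substrate without enzyme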
# Target sequence (P49327 whole entry, looked up, the tested form may be a part): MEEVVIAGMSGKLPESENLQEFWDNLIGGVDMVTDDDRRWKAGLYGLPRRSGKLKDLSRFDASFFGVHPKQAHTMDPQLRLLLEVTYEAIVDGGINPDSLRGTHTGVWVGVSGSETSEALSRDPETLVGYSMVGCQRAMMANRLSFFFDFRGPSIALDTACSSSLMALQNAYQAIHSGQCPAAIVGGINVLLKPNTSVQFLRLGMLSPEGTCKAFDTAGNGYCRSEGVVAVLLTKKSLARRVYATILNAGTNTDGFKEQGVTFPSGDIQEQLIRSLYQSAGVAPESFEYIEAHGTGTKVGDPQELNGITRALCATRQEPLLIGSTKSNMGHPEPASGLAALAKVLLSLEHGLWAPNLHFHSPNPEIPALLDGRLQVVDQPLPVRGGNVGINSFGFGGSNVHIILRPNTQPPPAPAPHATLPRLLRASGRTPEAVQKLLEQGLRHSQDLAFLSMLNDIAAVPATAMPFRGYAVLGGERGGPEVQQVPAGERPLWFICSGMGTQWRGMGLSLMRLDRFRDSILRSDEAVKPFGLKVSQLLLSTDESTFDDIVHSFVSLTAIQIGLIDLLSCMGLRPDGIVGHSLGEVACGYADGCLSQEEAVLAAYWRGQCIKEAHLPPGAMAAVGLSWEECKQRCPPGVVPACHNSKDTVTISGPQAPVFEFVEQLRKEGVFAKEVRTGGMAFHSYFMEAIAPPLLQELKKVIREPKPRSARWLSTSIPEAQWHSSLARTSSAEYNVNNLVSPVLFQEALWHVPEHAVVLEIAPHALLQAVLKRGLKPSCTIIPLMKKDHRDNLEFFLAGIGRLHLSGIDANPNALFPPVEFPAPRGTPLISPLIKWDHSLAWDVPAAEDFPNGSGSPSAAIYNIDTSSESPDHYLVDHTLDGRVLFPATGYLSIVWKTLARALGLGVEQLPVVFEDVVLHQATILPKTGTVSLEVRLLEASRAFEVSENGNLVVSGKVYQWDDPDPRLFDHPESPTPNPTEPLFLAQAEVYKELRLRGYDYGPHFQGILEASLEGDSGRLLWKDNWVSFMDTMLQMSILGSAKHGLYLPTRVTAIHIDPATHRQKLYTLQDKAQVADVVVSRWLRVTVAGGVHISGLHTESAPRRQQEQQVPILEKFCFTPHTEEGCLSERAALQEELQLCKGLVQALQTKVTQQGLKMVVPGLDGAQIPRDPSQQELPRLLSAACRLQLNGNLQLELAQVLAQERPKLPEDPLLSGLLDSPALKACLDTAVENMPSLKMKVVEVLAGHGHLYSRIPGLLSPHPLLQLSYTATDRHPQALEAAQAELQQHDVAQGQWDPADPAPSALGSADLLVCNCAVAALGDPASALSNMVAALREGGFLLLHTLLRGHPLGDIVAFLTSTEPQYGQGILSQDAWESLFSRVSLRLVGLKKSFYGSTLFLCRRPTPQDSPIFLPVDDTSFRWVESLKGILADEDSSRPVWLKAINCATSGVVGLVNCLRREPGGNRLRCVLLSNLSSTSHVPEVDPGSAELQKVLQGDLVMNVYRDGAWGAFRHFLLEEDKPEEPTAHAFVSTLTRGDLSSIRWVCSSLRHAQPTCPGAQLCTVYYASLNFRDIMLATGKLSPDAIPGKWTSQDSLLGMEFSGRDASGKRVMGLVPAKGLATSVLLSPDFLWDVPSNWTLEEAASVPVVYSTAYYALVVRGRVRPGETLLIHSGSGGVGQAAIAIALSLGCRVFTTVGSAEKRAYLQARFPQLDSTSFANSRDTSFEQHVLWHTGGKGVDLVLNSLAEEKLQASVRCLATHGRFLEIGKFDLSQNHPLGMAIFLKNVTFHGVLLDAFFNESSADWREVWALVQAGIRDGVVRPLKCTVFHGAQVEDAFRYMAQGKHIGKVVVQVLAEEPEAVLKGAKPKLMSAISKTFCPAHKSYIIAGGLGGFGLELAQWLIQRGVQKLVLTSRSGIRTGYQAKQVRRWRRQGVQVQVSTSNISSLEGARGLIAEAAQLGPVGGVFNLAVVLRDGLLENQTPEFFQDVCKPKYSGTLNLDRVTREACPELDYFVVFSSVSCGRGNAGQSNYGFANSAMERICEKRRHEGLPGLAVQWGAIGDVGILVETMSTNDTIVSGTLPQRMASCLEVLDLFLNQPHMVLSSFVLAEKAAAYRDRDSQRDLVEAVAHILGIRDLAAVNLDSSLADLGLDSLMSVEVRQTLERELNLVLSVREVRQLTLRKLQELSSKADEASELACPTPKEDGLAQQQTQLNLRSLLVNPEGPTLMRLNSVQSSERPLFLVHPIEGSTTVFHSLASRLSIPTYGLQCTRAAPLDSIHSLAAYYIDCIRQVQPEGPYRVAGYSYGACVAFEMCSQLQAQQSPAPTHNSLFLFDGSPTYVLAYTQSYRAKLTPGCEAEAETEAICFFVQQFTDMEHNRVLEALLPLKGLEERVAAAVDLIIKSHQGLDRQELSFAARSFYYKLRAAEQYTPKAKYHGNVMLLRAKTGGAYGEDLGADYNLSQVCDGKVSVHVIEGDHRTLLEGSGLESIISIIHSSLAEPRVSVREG
# SMARCA2 activ: activators of SMARCA2 function | MG213 cells, MMTV-luciferase reporter, dexamethasone, overnight | activation, % at 9.1 µM | hit rate 1% among 370,000; in the data active = activation above about 7.8%;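 note: 0% = vehicle wells and 100% = reference activator wells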
# FXN GAA850 act: increases GAA850 frataxin promoter reporter activity; hit rate 0.56% among 360,000; HEK293 lucGAA850 FXN promoter luciferase reporter, 24 h; percent of 10 µM SAHA response; activation, % at 6 µM; AID 540364;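 active = activation above the average of all compounds screened plus 3 SD, cutoff fixed separately per campaign, cut at about 7.5% in these data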;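 note: 0% = DMSO wells and 100% = 10 µM SAHA wells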
# GAA30 counter: GAA30 FXN promoter activation counter-screen. shares compounds with FXN GAA850 act. HEK293 lucGAA30 FXN promoter luciferase, 24 h; DMSO = 0%, 5 µM ipriflavone = 100%. activation, % at 6 µM. hit rate 66% among 1,900;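 active = mean activation above the mean of solvent-only control wells plus 3 SD, cut at about 22% in these data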;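 note: counterscreen of GAA850 promoter hits where activity marks nonselective or luminescence artifacts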
# GAA850 confirm: confirmation of GAA850 frataxin (FXN) promoter activators; shares compounds with FXN GAA850 act; HEK293 lucGAA850 FXN promoter luciferase reporter, 24 h; 100% = activation by SAHA; activation, % at 6 µM; hit rate 86% among 1,900;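 active = mean activation above a set limit taken from the primary screen, cut at about 8% in these data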;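 note: 0% = DMSO wells and 100% = 10 µM SAHA wells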
# SMARCA2 act conf: SMARCA2 activation, confirmation screen | shares compounds with SMARCA2 activ | MG213 cells, MMTV-luciferase with dexamethasone, luminescence, overnight; MG213 cells expressing E1A, Rb sequestered; DMSO wells 0%, reference activator 100% | activation, % at 9.1 µM | hit rate 30% among 3,500;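 active = activation above its plate's cutoff, the mean activation of tested wells plus 3 SD, cut at about 7.9% in these data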
# VP16 Luc act: GAL4-VP16 reporter activation counter-screen. shares compounds with SMARCA2 activ. HEK293 GAL4-VP16 pG5luc reporter, luciferase luminescence; scaled: DMSO wells 0%, SAHA wells 100%. activation, % at 9.1 µM. hit rate 41% among 3,500. AID 686939;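 active = activation above the solvent-only control well mean plus 3 SD, averaged across control plates, cut at about 5.2% in these data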
# Starred values were filed as active, the others as inactive; nt = no result given; ! = not confirmed by another sample. The list is not random: actives were taken first. Their share in the collection is about 2.9%.
SMILES,proKLK7 act,FAS TE block,SMARCA2 activ,FXN GAA850 act,GAA30 counter,GAA850 confirm,SMARCA2 act conf,VP16 Luc act
CCN1C(=O)[C@H]2[C@@H](c3ccc(C)cc3)N3C(=O)N(c4ccc(C)cc4)C(=O)[C@@]3(Cc3ccccc3)[C@H]2C1=O,0,13,3,-7,nt,nt,nt,nt
CCN(C(=N)N=C(N)N)c1ccccc1,0,-12,-1,1,nt,nt,nt,nt
C=C(C)C(=O)Oc1ccc(N=Nc2ccc(C)cc2)ccc1=O,0,2,19*,11*,59*,40*,-1,9.1*
Oc1ccc(/C=N/Nc2ccnc3cc(Cl)ccc23)c(O)c1,-2,2,15*,12*,60*,19*,18*,2
O=C(O)[C@H]1CC=C[C@H]2CCN(Cc3ccc(Cl)c(Cl)c3)C(=O)[C@@H]12,0,-11,-2,0,nt,nt,nt,nt
O=C(Nc1cccc(F)c1)c1ccc(-c2ccccc2C(F)(F)F)o1,0,nt,1,nt,nt,nt,nt,nt
O=C(NCc1ccccc1)C1CC(=O)N(C2CCCCCC2)C1 (stereo unspecified),0,2,-4,1,nt,nt,nt,nt
Cc1cnc(NC(=O)Nc2ccc(Cl)cc2)s1,0,8,12*,8.2*,74*,46*,8.3*,11*
Cc1csc(NC(=O)CSc2ccccc2F)n1,0,-6,8.4*,12*,78*,25*,2,4
O=C1CCCC(=O)C1C1c2ccccc2CCN1C(=O)CCl (stereo unspecified),0,-6,-3,1,nt,nt,nt,nt
Cc1ccc(/C=N/NC(=O)c2ccccn2)s1,-1,-12,1,1,nt,nt,nt,nt
Cc1nc2ccc(-c3nc4ccccc4[nH]3)cc2[nH]1,1,10,16*,7.8*,129*,38*,14*,12*
O=C(N/N=C1\CCCc2ccccc21)c1ccccc1Cl,0,-3,1,3,nt,nt,nt,nt
CC(=O)NN1CCc2cc3ccc(C)cc3nc21,2,-5,4,2,nt,nt,nt,nt
COc1ccccc1Nc1nc(-c2cccs2)cs1,0,10,8.4*,10*,126*,40*,5,7.4*
COc1cc(/C=C/C(=O)CC(=O)/C=C/c2ccc(O)c(OC)c2)ccc1O,0,8,-3,0,nt,nt,nt,nt
c1ccc2[nH]c(-c3ccnc4ccccc34)nc2c1,5,-3,11*!,9.4*!,65*,19*,5,3
Cc1ccnc(NC(=O)CCCOc2cc(=O)n(C)c3ccccc23)c1,1,-8,22*!,8.8*!,68*,61*,9.1*,0
CN(C)C(=O)c1cccc(-c2cc(NC=O)c3ncc(-c4ccc(F)c(Cl)c4)n3c2)c1,-2,21,-5,2,nt,nt,nt,nt
CCCN(CC(=O)Nc1ccccc1C)C(=O)c1ccc(C(=O)c2ccccc2)cc1,0,2,-1,0,nt,nt,nt,nt
O=c1oc(-c2ccc(O)c(O)c2)cc2cccc(O)c12,-8,5,8.5*,13*,129*,46*,8.1*,13*
CN=C1S/C(=C\c2ccc(O)c(OC)c2)C(=O)N1C,0,-1,8.9*,9.9*,113*,35*,7,14*
CC1(C(=O)OCc2cc(=O)n3cc(Br)ccc3n2)CC1(Cl)Cl (stereo unspecified),0,5,10*,8.9*,99*,40*,9.4*,13*
CCOC(=O)/C(C#N)=C1/SC(CC)C(=O)N1c1ccc(Br)cc1 (stereo unspecified),0,4,4,0,nt,nt,nt,nt
O=C(Nc1cccc(C(F)(F)F)c1)C(=O)N1CCCCC1,-1,-6,9.5*,8.1*,53*,21*,2,3
SMILES,proKLK7 act,FAS TE block,SMARCA2 activ,FXN GAA850 act,GAA30 counter,GAA850 confirm,SMARCA2 act conf,VP16 Luc act
CC1(C)Cc2c(c(-c3ccco3)nc3sc4c(NCCCO)ncnc4c23)CO1,-19,-1,10.0*,7.7*,9,14*,15*,1
COC(=O)Nc1ccc(OCc2ccccc2)cc1,0,-1,14*,10.0*,89*,32*,18*,5
Cc1ccc(C)c(-c2ccc(=O)n(Cc3ccc(F)cc3Cl)n2)c1,0,23,-4,1,nt,nt,nt,nt
CCCCn1c(N)c(N(CC)C(=O)C2CCCC2)c(=O)[nH]c1=O,0,-4,-1,0,nt,nt,nt,nt
O=C(CS(=O)(=O)c1cn(Cc2ccc(Cl)cc2)c2ccccc12)N1CCCC1,0,-6,-2,-1,nt,nt,nt,nt
CCc1ccc(/C=N/Nc2ncnc3nc[nH]c23)cc1,0,-24,8.3*,11*,132*,54*,6,13*
O=C(N/N=C/C(Br)=C/c1ccccc1)C1CC1,0,-4,9.6*,8.2*,81*,31*,10*,5.6*
Cc1ccccc1CC1(C)C(=O)Nc2ccc(S(=O)(=O)NC3CCCCC3)cc21 (stereo unspecified),0,10,-6,2,nt,nt,nt,nt
COc1ccc2[nH]cc(C(O)CN3CCN(c4ccccc4F)CC3)c2c1 (stereo unspecified),0,-4,-4,-2,nt,nt,nt,nt
O=C(NCc1ccccc1)c1c(O)c2ccccc2[nH]c1=O,0,-2,0,1,nt,nt,nt,nt
O=C(/C=C\c1ccc(-c2ccccc2)o1)c1ccccc1,-2,9,8.2*,12*,67*,27*,16*,8.1*
COc1ccc(Cl)cc1C(=O)NCCN(C)C,0,-2,-3,1,nt,nt,nt,nt
NC(=S)N/N=C/c1cn(-c2ccccc2)nc1-c1cccnc1,0,-4,8.2*,7.8*,63*,19*,0,4
COc1ccccc1C(=O)Nc1nsc(-c2ccccc2)n1,0,0,8.8*,9.3*,104*,31*,13*,15*
Cc1ccc(-c2nc3ccccc3[nH]2)cn1,-2,-9,2,3,nt,nt,nt,nt
Cc1ccc(O)c(NC(=O)c2cc(-c3cccs3)on2)c1,0,-3,13*,9.9*,87*,47*,21*,6.8*
COc1cccc(CNC(=O)C(CC(C)C)NC(=O)c2ccccc2C)c1 (stereo unspecified),0,1,0,1,nt,nt,nt,nt
COC(=O)/C(=C1/Oc2cc(C)oc(=O)c2S1)C(F)(F)F,-1,8,9.1*,13*,17,24*,-16,3
Cc1ccc(N2C(=O)NC(NC(=O)C(C)(C)C)(C(F)(F)F)C2=O)cc1C (stereo unspecified),0,-8,-2,3,nt,nt,nt,nt
COc1ccc(C(=O)NCCN(C)C)c2nc3ccccc3cc12,-1,-6,12*,10*,-14,71*,95*,7.3*
CCC(=O)Nc1cccc(NC(=S)NC(=O)c2cc3ccccc3o2)c1,0,0,12*,8.0*,106*,34*,-2,15*
